Results reported in PubChem BioAssay (EPA / NIEHS).
Inconclusive results are not listed. The source holds several records for some structures; these can differ, active in one and inactive in another. The source made the active and inactive calls. How the source made its calls, unless noted: active means hit-call score of the fitted dose curve at least 0.9, where 1 is the maximum; inactive means score below 0.9.

Tests used:
[1] = read-out: Interleukin-8 (IL8), CXCL8 (gene 3576); assay: BSK_3C_IL8: BioMAP Diversity Plus: 3C Assay for Interleukin-8 (IL8) Biomarker Activity (AID 2283020); conditions: primary human endothelial cells (HUVEC); actives raise or lower the signal
How it was run: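 Primary human umbilical vein endothelial cells (3C system) were exposed to test chemical for 24 h, then IL-8 was quantified by ELISA. Responses were fitted bidirectionally against DMSO vehicle as baseline.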

[2] = read-out: Monokine induced gamma interferon (MIG), CXCL9 (gene 4283); assay: BSK_3C_MIG: BioMAP Diversity Plus: 3C Assay for Monokine induced gamma interferon (MIG) Biomarker Activity (AID 2283021); conditions: primary human endothelial cells (HUVEC); actives raise or lower the signal
How it was run: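 Primary human umbilical vein endothelial cells in the 3C system were exposed to chemical for 24 h, after which MIG was quantified by ELISA. Activity was fitted bidirectionally against DMSO as negative control and baseline.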

[3] = target: human Vitamin D Receptor (VDR), VDR (gene 7421) (UniProt P11473); assay: ATG_VDR_TRANS: Attagene TRANS-FACTORIAL HepG2 Assay for human Vitamin D Receptor (VDR) (AID 2283022; active means hit-call score of the fitted dose curve at least 0.9, where 1 is the maximum)
Sequence of human Vitamin D Receptor (VDR), VDR (gene 7421) (P11473 whole entry, looked up, the tested form may be a part): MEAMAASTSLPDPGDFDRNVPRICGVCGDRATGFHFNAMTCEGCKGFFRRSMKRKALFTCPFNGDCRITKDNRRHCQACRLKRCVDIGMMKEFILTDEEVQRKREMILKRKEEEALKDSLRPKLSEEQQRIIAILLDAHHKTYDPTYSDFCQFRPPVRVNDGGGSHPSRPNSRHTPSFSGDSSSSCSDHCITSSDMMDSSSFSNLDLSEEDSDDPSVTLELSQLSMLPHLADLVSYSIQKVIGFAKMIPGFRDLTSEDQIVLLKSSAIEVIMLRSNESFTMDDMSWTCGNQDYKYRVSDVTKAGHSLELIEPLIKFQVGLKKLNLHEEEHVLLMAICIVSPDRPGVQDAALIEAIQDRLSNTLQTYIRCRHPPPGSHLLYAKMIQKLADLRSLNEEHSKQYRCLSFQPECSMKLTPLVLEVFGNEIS
How it was run: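 HepG2 cells were transiently transfected with GAL4-UAS reporter units and a chimeric VDR-Gal4 construct, then dosed for 24 hours. Reporter mRNA was quantified by RT-PCR, fluorescent labeling, HpaI digestion and capillary electrophoresis; gain of signal analysed vs DMSO.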

[4] = BSK_3C_SRB: Viability Assessment in the BioMAP Diversity Plus: 3C Assay (AID 2283023); conditions: primary human endothelial cells (HUVEC);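 further: fitted both ways against DMSO so a hit may be signal rise or drop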
How it was run: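 Human umbilical vein endothelial cells in the 3C system, treated 24 h. Total protein measured by 0.1% sulforhodamine B staining after 10% TCA fixation, read at 560 nm; bidirectional fit versus DMSO.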

[5] = read-out: Matrix Metallopeptidase 1 (MMP1), MMP1 (gene 4312); assay: BSK_BE3C_MMP1: BioMAP Diversity Plus: BE3C Assay for Matrix Metallopeptidase 1 (MMP1) Biomarker Activity (AID 2283024); conditions: primary human bronchial epithelial cells; actives raise or lower the signal
How it was run: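 Primary human bronchial epithelial cells were dosed with test chemicals, and MMP1 levels were measured by ELISA 24 h later. Data were fitted bidirectionally against DMSO as the negative control and activity baseline.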

[6] = read-out: Pselectin, SELP (gene 6403); assay: BSK_4H_Pselectin: BioMAP Diversity Plus: 4H Assay for Pselectin Biomarker Activity (AID 2283026); conditions: primary human endothelial cells (HUVEC); actives raise or lower the signal
How it was run: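 Primary human umbilical vein endothelial cells were exposed to test chemical for 24 h, then cell-surface P-selectin was quantified by ELISA. Activity was fitted bidirectionally against DMSO as negative control and baseline.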

[7] = BSK_4H_SRB: Viability Assessment in the BioMAP Diversity Plus: 4H Assay (AID 2283027); conditions: primary human endothelial cells (HUVEC);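 further: cells exposed to compound for 24 h before staining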
How it was run: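 Human umbilical vein endothelial cells were dosed with chemical and, after 24 h, fixed with 10% TCA, stained with 0.1% sulforhodamine B, and read at 560 nm to give total protein as a cytotoxicity measure. Bidirectional fitting relative to DMSO control.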

[8] = BSK_BE3C_SRB: Viability Assessment in the BioMAP Diversity Plus: BE3C Assay (AID 2283028); conditions: primary human bronchial epithelial cells
How it was run: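 Human bronchial epithelial primary cells in confluent culture, 24 h after chemical dosing; total protein by 0.1% SRB staining after 10% TCA fixation, read at 560 nm. Bidirectional fitting versus DMSO baseline.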

[9] = read-out: Thrombomodulin, THBD (gene 7056); assay: BSK_3C_Thrombomodulin: BioMAP Diversity Plus: 3C Assay for Thrombomodulin Biomarker Activity (AID 2283029); conditions: primary human endothelial cells (HUVEC); actives raise or lower the signal
How it was run: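 Primary human umbilical vein endothelial cells (3C system) were exposed to chemical for 24 h, then thrombomodulin levels were measured by ELISA. Activity was fitted bidirectionally against the DMSO negative control as baseline.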

[10] = read-out: Urokinase-type plasminogen activator receptor (uPAR), PLAUR (gene 5329); assay: BSK_4H_uPAR: BioMAP Diversity Plus: 4H Assay for Urokinase-type plasminogen activator receptor (uPAR) Biomarker Activity (AID 2283030); conditions: primary human endothelial cells (HUVEC); actives raise or lower the signal
How it was run: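 Human umbilical vein endothelial cells in the 4H system, 24 h after chemical dosing. Cell-surface uPAR measured by ELISA, fitted in both directions versus DMSO; cytotoxicity checked by SRB total protein in parallel cultures.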

[11] = read-out: Vascular endothelial growth factor receptor 2 (Homo sapiens) (UniProt P35968); assay: BSK_4H_VEGFRII: BioMAP Diversity Plus: 4H Assay for Vascular endothelial growth factor receptor 2 (VEGFR2) Biomarker Activity (AID 2283031); conditions: primary human endothelial cells (HUVEC); actives raise or lower the signal
How it was run: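 Primary human umbilical vein endothelial cells (4H system), 24 h exposure; cell-surface VEGFR2 measured by ELISA. Bidirectional fitting versus DMSO; cytotoxicity checked in parallel by SRB total-protein staining.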

[12] = read-out: Human Leukocyte Antigen - DR isotype (HLADR), HLA-DRA (gene 3122); assay: BSK_BE3C_HLADR: BioMAP Diversity Plus: BE3C Assay for Human Leukocyte Antigen - DR isotype (HLADR) Biomarker Activity (AID 2283032); conditions: primary human bronchial epithelial cells; actives raise or lower the signal
How it was run: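 Human primary bronchial epithelial cells in the BE3C system were exposed to chemicals for 24 h, after which HLA-DR levels were quantified by ELISA. Activity was fitted bidirectionally, gain or loss of signal, against DMSO as negative control and baseline.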

[13] = read-out: Vascular cell adhesion molecule 1 (VCAM1), VCAM1 (gene 7412); assay: BSK_4H_VCAM1: BioMAP Diversity Plus: 4H Assay for Vascular cell adhesion molecule 1 (VCAM1) Biomarker Activity (AID 2283033); conditions: primary human endothelial cells (HUVEC); actives raise or lower the signal;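 further: cell-surface VCAM-1 protein measured by ELISA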
How it was run: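 Primary human umbilical vein endothelial cells were exposed to chemicals for 24 h, after which VCAM-1 was quantified by ELISA. Responses were fitted bidirectionally against DMSO as negative control and activity baseline.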

[14] = read-out: Monokine induced gamma interferon (MIG), CXCL9 (gene 4283); assay: BSK_BE3C_MIG: BioMAP Diversity Plus: BE3C Assay for Monokine induced gamma interferon (MIG) Biomarker Activity (AID 2283035); conditions: primary human bronchial epithelial cells; actives raise or lower the signal;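 further: MIG protein measured by ELISA in BE3C cultures after 24 h of dosing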
How it was run: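 ELISA read-out of MIG in human lung bronchial epithelial primary cultures, 24 h post-dosing. Bidirectional curve fit vs DMSO baseline.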

[15] = read-out: Transforming growth factor beta 1 (TGFb1), TGFB1 (gene 7040); assay: BSK_BE3C_TGFb1: BioMAP Diversity Plus: BE3C Assay for Transforming growth factor beta 1 (TGFb1) Biomarker Activity (AID 2283036); conditions: primary human bronchial epithelial cells; actives raise or lower the signal
How it was run: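 Human primary bronchial epithelial cells (BE3C system) were dosed with chemical and TGF-b1 levels measured by ELISA at 24 h. Activity was fitted bidirectionally relative to DMSO negative control as baseline.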

[16] = read-out: Plasminogen activator inhibitor-1 (PAI1), SERPINE1 (gene 5054); assay: BSK_BE3C_PAI1: BioMAP Diversity Plus: BE3C Assay for Plasminogen activator inhibitor-1 (PAI1) Biomarker Activity (AID 2283037); conditions: primary human bronchial epithelial cells; actives raise or lower the signal
How it was run: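 Human primary bronchial epithelial cells were exposed to chemical for 24 h, then PAI-1 was quantified by ELISA. Activity was fitted bidirectionally relative to the DMSO negative control baseline.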

[17] = read-out: urokinase plasminogen activator (uPA), PLAU (gene 5328); assay: BSK_BE3C_uPA: BioMAP Diversity Plus: BE3C Assay for urokinase plasminogen activator (uPA) Biomarker Activity (AID 2283038); conditions: primary human bronchial epithelial cells; actives raise or lower the signal;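 further: uPA protein level quantified by ELISA in cell cultures; uPA read one day after compound addition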
How it was run: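 Primary human bronchial epithelial cells, uPA measured by ELISA 24 h after dosing. Bidirectional change relative to DMSO; cytotoxicity checked in parallel cultures by sulforhodamine B total-protein staining.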

[18] = read-out: Interferon-gamma inducible Protein 10 (IP10), CXCL10 (gene 3627); assay: BSK_BE3C_IP10: BioMAP Diversity Plus: BE3C Assay for Interferon-gamma inducible Protein 10 (IP10) Biomarker Activity (AID 2283034); conditions: primary human bronchial epithelial cells; actives raise or lower the signal
How it was run: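 Human primary bronchial epithelial cells were exposed to chemicals for 24 hours, after which IP-10 levels were measured by ELISA. Data were fitted bidirectionally against DMSO, which served as the negative control and activity baseline.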

[19] = read-out: Urokinase-type plasminogen activator receptor (uPAR), PLAUR (gene 5329); assay: BSK_BE3C_uPAR: BioMAP Diversity Plus: BE3C Assay for Urokinase-type plasminogen activator receptor (uPAR) Biomarker Activity (AID 2283039); conditions: primary human bronchial epithelial cells; actives raise or lower the signal;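 further: cells exposed to compound for one day before measurement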
How it was run: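 Primary human bronchial epithelial cells were dosed with chemical and harvested 24 h later; uPAR was quantified by ELISA. Activity was fitted bidirectionally against DMSO as negative control and baseline.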

[20] = BSK_3C_Vis: BioMAP Diversity Plus: 3C Assay for Morphology Visualization (AID 2283025); conditions: primary human endothelial cells (HUVEC);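 further: fitted both ways so gain or loss versus DMSO counts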
How it was run: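 Human umbilical vein endothelial cells in the 3C system were imaged by light microscopy 24 h after chemical dosing to record cell morphology. Activity was fitted bidirectionally against DMSO as negative control and baseline; the endpoint serves as a background control.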

Measured: AC50

OC[C@H]1O[C@@H]2O[C@H]3[C@H](O)[C@@H](O)[C@@H](O[C@H]4[C@H](O)[C@@H](O)[C@@H](O[C@H]5[C@H](O)[C@@H](O)[C@@H](O[C@H]6[C@H](O)[C@@H](O)[C@@H](O[C@H]7[C@H](O)[C@@H](O)[C@@H](O[C@H]1[C@H](O)[C@H]2O)O[C@@H]7CO)O[C@@H]6CO)O[C@@H]5CO)O[C@@H]4CO)O[C@@H]3CO
not listed: [18] | [19] | [20]
inactive: all other assays above

NCC(F)(F)C(F)(F)C(F)(F)C(F)(F)F
active: [9] 5.95 µM
inactive: [1] | [2] | [3] | [4] | [5] | [6] | [7] | [8] | [9] | [10] | [11] | [12] | [18] | [14] | [16] | [17] | [19]

NC(=O)N(O)[C@@H]1COc2cc(OCc3ccccc3)ccc21
not listed: [13] | [18] | [20]
inactive: all other assays above

C[C@]12C=CC(=O)C=C1CC[C@H]1[C@@H]3C[C@@H](O)[C@](O)(C(=O)CO)[C@@]3(C)C[C@H](O)[C@@]12F
not listed: [13] | [18]
inactive: all other assays above
